Measurements published in the supplement of paper PMC11417369.
The full ranking holds about 25,000 sequences; the median of “ln(normalized median fluorescence intensity)” is about 6.7, and the highest 2% start at about 10. Shown is part of a subset that was picked to be rich in the highest values.

test system: PfHDP1 homeodomain (GST-tagged); assay: gcPBM binding intensity (ln(normalized median fluorescence intensity)); higher = stronger DNA binding
Outline: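 Plasmodium falciparum DNA-binding domains carrying a GST tag were expressed in E. coli and applied for 1 h, at about 25 μg on average, to an Agilent 4 × 180k array. The array held primer-extended double-stranded 36-bp intergenic genomic probes together with negative controls, and binding took place in 1× PBS with 1% milk, 0.2 mg/ml BSA, 0.5% salmon testes DNA and 0.03% Triton X-100. An Alexa488 anti-GST antibody detected bound protein, and the array was scanned at 488 nm. Binding intensity is taken as the highest Masliner-normalised natural-log median intensity across replicate spots of either probe orientation.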

| Sequence | gcPBM binding intensity (ln) |
| --- | --- |
| ACGGACAATACGGAAACACACAAGTTATTTTATCAT [CACACA_site7310] | 6.21 |
| TATTCAACATAATATGCACACAAAAATTATGGAACG [CACACA_site8660] | 9.99 |
| ACACATAAATGAATAAATAAATAAATATAAATATAA [CACACA_negctrl_site1784] | 6.21 |
| CATTATAAAAAATAAAAAAGAAATAATTGTATATGC [CACACA_negctrl_site478] | 6.62 |
| TTTTTATATATATGTATAAATATTTTTTCTATTTAT [XGTACX_negctrl_site606] | 6.46 |
| ATATATGAAAATATATGTACACAACATATAAAATAG [XGTACX_site5132] | 6.63 |
| TTTAAAAATAAAAGTACACACATAAACATATTGCAC [CACACA_site6784] | 7.47 |
| TAAATAGATGTTTTATGTACGTATAAATAAAAAAAA [XGTACX_site3412] | 6.29 |
| TATATCTTATTTAACACACACAAAGAAAATAGAAAA [CACACA_site3732] | 6.81 |
| ACGCTAATTATGTGCACACAAATTAAAGGTCTACAA [CACACA_site147] | 11.4 |
| TCGTCTCAATAATTATAATAAAAAAATTCCTAAGTC [CACACA_negctrl_site338] | 6.28 |
| TATATCAAAATACATACACACATTTGTATTTACATT [CACACA_site5485] | 6.58 |
| AAAATTAAAATATATACACACATATATATATTAAAT [CACACA_site4419] | 6.25 |
| TTCTTTTTTCGACACACACACACAAGAAGATATATA [CACACA_site7456] | 7.11 |
| TTTTTTTTTTTATGTGCACACAAAAGATGCTTATAT [CACACA_site2347] | 10.7 |
| GCTTGTACATTTTTAAAAAATGACTTCGAAAGGAAT [CACACA_negctrl_site453] | 7.01 |
| TTTTTCTTTCTCTATTGTACACATGGAAACACATAA [XGTACX_site4601] | 7.56 |
| ACCCATTTTAATTTAGTGCACATTTTACCTTTATAC | 10.1 |
| TTTCTTCTGCATTATGCACACTATAATTCGTTAAAA [CACACA_site5568] | 10.5 |
| TATATTATATGTATTGCACACCTTCAACAACTACTT [CACACA_site8121] | 10.5 |
| ATGTATGCAAAAATGGTGCATATTAAATGTATAACA [GTGCAC_site9722] | 10.5 |
| AAAAAAAAAAAACACACACACACACCCAAATATATA [CACACA_site150] | 6.84 |
| TATATATATATATATTTTTTTTTTTTATGCACATGG [CACACA_negctrl_site1573] | 10.1 |

| Sequence | gcPBM binding intensity (ln) |
| --- | --- |
| CACTAATATATATACAGTACATAATAAAGTATATAA [XGTACX_site6875] | 6.16 |
| TTAATTATTATATAAGTGCAATAATAAAAAGTTGTA [GTGCAC_site9552] | 9.36 |
| GAACACTAATAATGTTGTACACGTAATTATATATTT [XGTACX_site777] | 6.53 |
| GAAATTTGTTATTGCACACAAATTTTTCTTTTTTTA [CACACA_site2339] | 9.6 |
| TATATCTTACTTTTTGCACACACTAATATTATTGTT [CACACA_site1640] | 10.1 |
| ATAAATATGTAAAAAACATGCAAAAAATTAAAGACA [TGCATGCA_site912] | 7.22 |
| TGCTTTTCTTTTTGCACACTTATGCATATATATATA [CACACA_site2583] | 10.8 |
| AACTATATCATTTATTTTATTTTTTAAATACATTTA [CACACA_negctrl_site183] | 6.19 |
| AAAATAAATAAATACACACACACGAATATATATATA [CACACA_site1683] | 8.57 |
| AAAAAAAAAGTATATATATATTTAAGGAATTCTCTC [GTGCAC_negctrl_site454] | 6.33 |
| ATTTTTTTTTTTTTTTTTTTTTTTTTTTTTTTTTTT [CACACA_negctrl_site1364] | 7.45 |
| GGTATAATAATATATAGTACACACAAAAATGGAAGT [XGTACX_site7058] | 7.5 |
| TTTTATTTCTTTGCACCATTTTAAATACAAACAAAT [CACACA_negctrl_site1553] | 11 |
| CCCTCCCCATGTTTAGTGCAAAAATATTTGAAATTG [GTGCAC_site9873] | 10 |
| TAATGTACATAAACCGCACACATATAAAAAAATAAA [CACACA_site2851] | 6.79 |
| AAACGTGCGTATATGTGTACGCATATATATATATAT [XGTACX_site5252] | 9.26 |
| TATATATAAGCGTGTACACATTCTGAGTGTTGTATA [CACACA_site4502] | 7.02 |
| TACATATATTATTGCACACATATAAAATACCCCCAA [CACACA_site3895] | 10.8 |
| AGCATTTTTCATTTTGCACACATGTTTTATGTGTAT [CACACA_site3454] | 10.5 |
| ATATATATATTTATATTTATATGTAAATATCAACGT [TGCATGCA_negctrl_site32] | 8.19 |
| CTTACACCCATATATACACACATGTATATTTTATAT [CACACA_site4462] | 7.24 |
| TTACATGCTAAAATTTGTACATATATGATAAATATT [XGTACX_site2648] | 6.47 |
